Screening data (PubChem BioAssay)
IMPase cell inh = qHTS Assay for Identifying the Cell-Membrane Permeable IMPase Inhibitors. Inositol monophosphatase 1 (Rattus norvegicus), P97697. CHO-M1 cells, IP1 accumulation, HTRF TR-FRET ratio. inhibition (IP1 accumulation), % at 46.1 µM. 120,000 tested, under 10 active; active = well fitted curve in the direction sought with a large enough effect in the signal ratio, not every such curve was filed as active; inconclusive = small, poorly fitted or top-dose-only effect, or a change in a side signal; inactive = no such curve, though single readings can be large or run the other way; the % refers to the signal ratio;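 also: cells stimulated with carbachol in lithium chloride buffer; plate controls were DMSO basal wells for no effect and reference inhibitor wells for full effect; higher means more IMPase inhibition seen as more IP1 and lower FRET ratio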
Target sequence (P97697 whole entry, looked up): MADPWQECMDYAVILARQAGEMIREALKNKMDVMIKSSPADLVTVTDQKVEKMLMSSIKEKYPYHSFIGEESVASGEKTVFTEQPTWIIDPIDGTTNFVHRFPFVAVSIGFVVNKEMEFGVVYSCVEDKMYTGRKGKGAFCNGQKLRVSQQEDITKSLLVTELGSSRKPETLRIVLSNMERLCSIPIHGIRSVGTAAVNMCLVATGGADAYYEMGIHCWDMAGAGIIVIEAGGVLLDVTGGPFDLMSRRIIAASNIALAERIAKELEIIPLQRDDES
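Carbachol-driven Gq signalling in CHO-M1 cells (2000/well) generates IP1. Compounds that block IMPase raise IP1 and so reduce the FRET signal from Eu-anti-IP1 and d2-IP1 after a 10 min room-temperature lysis.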
ALDH1A1 inh = qHTS Assay for Inhibitors of Aldehyde Dehydrogenase 1 (ALDH1A1). AID 1030, 2008. 7.3% of 220,000 active. Potency, µM (doses to about 75.3 µM), without a hit: top-dose activity, negative = inhibition, usual class: inhibitors. Aldehyde dehydrogenase 1A1 (Homo sapiens), P00352. Purified ALDH1A1, NADH fluorescence, propionaldehyde substrate;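 also: potency is read from the fitted curve at half-maximal effect; plate controls were no enzyme wells and a reference inhibitor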
HPGD inh = qHTS Assay for Inhibitors of HPGD (15-Hydroxyprostaglandin Dehydrogenase). 15-hydroxyprostaglandin dehydrogenase [NAD(+)] (Homo sapiens), P15428. purified HPGD, NADH fluorescence kinetic, PGE2 substrate. Potency, µM, inactives show top-dose activity change, negative = inhibition, most hits filed as inhibitors. 4.3% of 150,000 active; also: potency is read from the fitted curve at half-maximal effect
Target sequence (P15428 whole entry, looked up): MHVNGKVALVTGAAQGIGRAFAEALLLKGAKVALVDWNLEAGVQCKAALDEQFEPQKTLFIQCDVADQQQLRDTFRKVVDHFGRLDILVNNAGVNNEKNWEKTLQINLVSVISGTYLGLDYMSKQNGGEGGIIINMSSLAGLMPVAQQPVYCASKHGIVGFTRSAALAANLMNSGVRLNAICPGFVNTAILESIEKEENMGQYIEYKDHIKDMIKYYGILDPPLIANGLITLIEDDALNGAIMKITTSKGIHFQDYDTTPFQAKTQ
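NADH formation kinetics: reaction with 30 uM PGE2 and 1 mM NAD+ (final), 20 nM enzyme, Tris-HCl pH 8 with Tween 20, after 15 min compound preincubation at room temperature. Fluorescence change, last versus first of five reads.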
Starred values were filed as active, the others as inactive; u = inconclusive; x = no result shown; [ ] = another dose, or the depositor's remark. Only some compounds are listed: those with a hit (about 9% of all), similar ones and a draw of the others. Unless noted, calls follow the shape of the dose curve; as a rule, active = well fitted inhibition curve with a large enough effect (not every such curve was filed as active); inconclusive = small, poorly fitted or top-dose-only effect, or another doubt; inactive = no such curve, though single readings can be large or run the other way. Unless noted, % is scaled to controls: 0 for no effect and ±100 for the full control effect.

SMILES	IMPase cell inh	ALDH1A1 inh	HPGD inh
Clc1ccccc1CSc1nncn1NC/C=C/c1ccccc1	1	11%	1%
CCc1cc2ccc(C)cc2nc1SCC(=O)NNC(=O)c1ccco1	x	4µM*	0%
O=C(O)CCCC(=O)Nc1ccc(C(=O)N2CCCCC2)cc1	13	9%	2.2µM*
COc1cc(OC)c(OC)cc1/C=C/C(=O)c1ccc(NS(=O)(=O)c2ccc(C)cc2)cc1	x	-13%	-27%
CCOC(=O)C(CC)Sc1ncnc2sc3c(c12)CCCC3 (stereo not given)	2	x	x
CCOC(=O)N1CCC(NS(=O)(=O)c2ccc3c(c2)CCN3C(C)=O)CC1	-1	7%	-7%
O=C(O)CCS(=O)(=O)c1nc(-c2cccs2)cc(C(F)(F)F)n1	-10	u	u
S=C(Nc1ccc(Cl)cc1)Nc1ccc2cn[nH]c2c1	x	25µM*	x
COc1ccc(CS(=O)(=O)/C(Cl)=C(/Cl)C(=O)Nc2ccc(OC)nc2)cc1	14	1.6µM*	-9%
Cc1ccc(OC(=O)NC2CCS(=O)(=O)C2)cc1C (stereo not given)	7	5%	-2%
Cc1cc(C)cc(C(=O)NC(=S)Nc2ccc3c(c2)OCCO3)c1	1	13µM*	x
CCN(CC)C(=O)COc1ccc(Br)cc1Cl	-5	7%	-13%
COCCn1c(SCc2nc3ccccc3c(=O)[nH]2)nnc1-c1ccncc1	-13	2%	-14%
COc1cc(CCC(=O)N2CCN(S(=O)(=O)c3ccc(C)c(C)c3)CC2)cc(OC)c1OC	6	u	-13%
CC(C(=O)O)N1C(=O)CSc2ncccc21 (stereo not given)	3	12%	-6%
CC(=O)c1coc2ccc(OCC(=O)O)cc12	x	4%	-8%
COc1ccc(OC)c(C2C=C(C34CC5CC(CC(C5)C3)C4)NC(=S)N2)c1 (stereo not given)	x	2.5µM*	-12%
Cc1ccc(CSc2ncnc3c2cnn3Cc2ccccc2)cc1	3	-8%	-11%
Cc1ccc(S(=O)(=O)c2nc(C(C)(C)C)oc2N2CCOCC2)cc1	1	10µM*	-10%
CC(=O)N1N=C(c2ccc(Br)cc2)OC1(C)CC(=O)Nc1ccccc1 (stereo not given)	0	u	-28%
COc1ccc(C(=O)NC(=S)Nc2ccc(S(N)(=O)=O)cc2)cc1	x	29%	x
COc1ccc(C(=O)Nc2cc(C)on2)cc1[N+](=O)[O-]	x	0%	x
CN1CCN(C(=O)c2ccc(S(=O)(=O)c3ccc(Br)cc3)cc2)CC1	5	-1%	x
CCOc1cc(C(=O)N2CCN(c3ccc(C(C)=O)cc3)CC2)cc(OCC)c1OCC	6	-13%	-9%
COc1ccc(Cl)cc1NC(=O)Cn1cccc1	7	13µM*	-16%
SMILES	IMPase cell inh	ALDH1A1 inh	HPGD inh
C=CCn1c(SC(C)C(=O)NCCC2=CCCCC2)nc2ccccc2c1=O (stereo not given)	5	6%	-7%
CCOC(=O)C1CCN(c2c(NCCN3CCN(c4ccccc4)CC3)c(=O)c2=O)CC1	-8	6%	-14%
Nc1ccc(C23CC4CC(CC(CO)(C4)C2)C3)cc1	9	11µM*	-9%
O=C(CCn1c(=S)[nH]c2ccccc2c1=O)NCC1CCCO1 (stereo not given)	4	u	28µM*
O=S(=O)(O)C1CCNCC1	3	-1%	3%
Cc1ccc(N/N=C(\C#N)C(N)=S)c(C)c1	x	u	14µM*
S=c1[nH]nc(COc2cccc(Cl)c2)n1Cc1ccccc1	x	-8%	x
CCC(=O)Oc1ccc(C(=O)Nc2cccc(C(=O)NC(C)(C)C)c2)cc1	x	-2%	x
COc1nnc(-c2ccc(N3CCCCC3)c(NC(=O)c3ccccc3Cl)c2)c2ccccc12	8	x	x
Cc1nn(Cc2ccccc2)c(C)c1NC(=O)CCCn1nc([N+](=O)[O-])cc1C	x	-1%	x
COc1cc(C(=O)NNC2=CC(=O)CC(C)(C)C2)cc(OC)c1OC	3	1%	-1%
Cc1nn(-c2ccc(Cl)cc2)c2sc(C(=O)N3CCN(C(=O)c4ccco4)CC3)cc12	-5	3%	-13%
CCn1c(=O)c(-c2ccccc2)c(O)c2ccccc21	-5	0%	-6%
NC(C(=O)O)(c1ccc(P(=O)(O)O)cc1)C1CC1 (stereo not given)	x	7%	x
COC(=O)c1ccc2c(=O)[nH]c(CN3c4ccccc4CC3C)nc2c1 (stereo not given)	2	11µM*	-13%
CC1=Nn2c(nc3sc4c(c3c2=O)CCCC4)SC1	x	1%	u
COc1cc(NC(=O)c2nccnc2C(=O)O)cc(OC)c1	-12	-10%	-2%
COc1c2c(cc3c1C(CC(O)C(C)C)N(C)CC3)OCO2 (stereo not given)	x	7%	-2%
CCOC(=O)CN1C(=O)C(Sc2n[nH]c(-c3ccc(C)cc3)n2)CCc2ccccc21 (stereo not given)	-1	3%	-4%
O=C(NCc1cccs1)c1cc2c(s1)CCCC2	-8	-10%	u
CN(C)S(=O)(=O)c1ccc(NC(=O)C2CCCN(C(=O)c3ccc(Cl)cc3)C2)cc1 (stereo not given)	x	13µM*	-18%
O=C(OCCO)c1ccccc1O	x	4%	-11%
O=C(CN1CCN(C(=O)c2ccco2)CC1)Nc1cccc([N+](=O)[O-])c1	x	-9%	x
CC(=O)Nc1ccccc1NC(=O)C/C(C)=N/NC(=O)c1ccncc1	x	3%	x
Cc1ccc(Cn2c(SCC(=O)NCC3CCCO3)nc3c2c(=O)n(C)c(=O)n3C)cc1 (stereo not given)	x	22µM*	x
SMILES	IMPase cell inh	ALDH1A1 inh	HPGD inh
Cc1ccccc1OCC1CO1 (stereo not given)	x	u	-10%
Cc1cccc(-c2c3c(=O)n(C)c(=O)n(C)c3cn2CC2CCCO2)c1 (stereo not given)	-2	20µM*	-21%
CCCOc1ccc(C2c3c(oc4ccccc4c3=O)C(=O)N2CCCN2CCOCC2)cc1 (stereo not given)	13	8.9µM*	-26%
O=C(CSc1nc(C2CC2)nc2ccccc12)N1CCc2ccccc2C1	-11	-2%	-12%
COc1ccc(NS(=O)(=O)/C=C/c2ccccc2)cc1	x	2.5µM*	-14%
O=C(O)CC(=O)Nc1ccccc1	-7	-3%	-2%
COC(=O)NC(CC(C)=O)c1ccc(F)cc1 (stereo not given)	x	12%[13.5 µM]	x
COc1ccc(O[C@H]2C=C[C@@H](c3ccccc3)O[C@H]2COC(=O)CC/C(C)=N\O[C@@H](C)CN2CCCc3nc(C)c(C)cc32)cc1	x	-10%[13.5 µM]	x
COc1ccc(C(=O)N2CCN(C(=O)c3ccco3)CC2)cc1	0	u	-12%
O=C(c1cnccn1)N1CCC[C@@]2(CCN(c3cccc(-c4ccccc4)c3)C2)C1	x	-9%	-12%
Cc1cc(C)n2c(Nc3ccc(C(C)C)cc3)c(-c3ccsc3)nc2n1	6	x	x
O=C(C1CCCN(S(=O)(=O)c2ccc(F)cc2)C1)N1CCCC1 (stereo not given)	14	2%	2%
O=C(CN1CCN(C(=O)N2CCOCC2)CC1)Nc1ccc(Br)cc1	1	18µM*	-7%
O=C(Nc1ccc(-c2nc3ccccc3o2)cc1)c1ccc(N2CCOCC2)c([N+](=O)[O-])c1	16	-10%	-4%
Cn1nnc2cc(C(=O)Nc3ccc4ccccc4c3)ccc21	x	14%	x
Cc1ccc(-n2nnnc2SCC(=O)N(CC(C)C)c2c(N)n(CC(C)C)c(=O)[nH]c2=O)cc1	x	-2%	x
O=CN1CCc2scc[n+]2-c2ccccc21	-1	14µM*	-11%
CCCCc1c(O)nc2sc3cc(OC)ccc3n2c1=O	-1	4%	16µM*
